Laboratory results: PubChem BioAssay (NCI)
The panel holds about 83,000 compounds, 20% with a hit somewhere; the sample as a whole holds those more often.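 How to read the values: 0–100, growth inhibition (40 = 60% inhibited); 0, no net growth; -100 to 0, cell death (-40 = 40% of starting cells died; -100 = all dead).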 The source made the active and inactive calls. The calls were made as follows: active = growth percent below 10; inactive = the rest.

Columns and labels:
Assay in all cases: NCI-60 one-dose screen, 48 h (100 = growth as untreated, 0 = no growth, -100 = all killed)
Details in all cases: 10 µM unless noted
NCI-H23 lung = system: NCI-H23 lung
NCI-H226 lung = system: NCI-H226 lung
NCI-H322M lung = system: NCI-H322M lung
HOP-62 NSCLC = system: HOP-62 NSCLC
HOP-92 NSCLC = system: HOP-92 NSCLC
NCI-H522 lung = system: NCI-H522 lung
A549/ATCC NSCLC = system: A549/ATCC NSCLC
786-0 renal = system: 786-0 renal
COLO 205 colon = system: COLO 205 colon
DU-145 prostate = system: DU-145 prostate
K-562 leukemia = system: K-562 leukemia
MALME-3M melanoma = system: MALME-3M melanoma
MDA-MB-231 breast = system: MDA-MB-231 breast
RXF 393 renal = system: RXF 393 renal
SF-268 CNS = system: SF-268 CNS
SF-539 CNS = system: SF-539 CNS
UACC-257 melanoma = system: UACC-257 melanoma
M14 melanoma = system: M14 melanoma
SF-295 CNS = system: SF-295 CNS

Measured: growth

OCC12CCCC(CO)(COC1)C2O (stereo not drawn)
inactive: NCI-H23 lung 97% | NCI-H226 lung 99.8% | NCI-H322M lung 115% | HOP-62 NSCLC 106% | HOP-92 NSCLC 30.9% | NCI-H522 lung 111% | A549/ATCC NSCLC 101% | 786-0 renal 112% | COLO 205 colon 107% | DU-145 prostate 127% | K-562 leukemia 120% | MALME-3M melanoma 114% | MDA-MB-231 breast 94.3% | RXF 393 renal 121% | SF-268 CNS 113% | SF-539 CNS 105% | UACC-257 melanoma 100% | M14 melanoma 97.6%

O=C1C(=O)N(CCCCn2cc(-c3ccccc3)nn2)c2ccccc21
inactive: NCI-H23 lung 101% | NCI-H226 lung 106% | NCI-H322M lung 103% | HOP-62 NSCLC 106% | HOP-92 NSCLC 101% | NCI-H522 lung 100% | A549/ATCC NSCLC 108% | 786-0 renal 102% | COLO 205 colon 112% | DU-145 prostate 105% | K-562 leukemia 109% | MALME-3M melanoma 92.9% | MDA-MB-231 breast 102% | RXF 393 renal 114% | SF-268 CNS 101% | SF-295 CNS 102% | SF-539 CNS 93.9% | UACC-257 melanoma 100% | M14 melanoma 96.1%

COc1ccccc1-n1cnc(N)c1C(=O)c1cc(OC)c(OC)c(OC)c1
inactive: NCI-H23 lung 70% | NCI-H226 lung 56.7% | NCI-H322M lung 81.4% | HOP-62 NSCLC 52.8% | HOP-92 NSCLC 70.3% | A549/ATCC NSCLC 47.9% | 786-0 renal 37.9% | COLO 205 colon 66.1% | DU-145 prostate 73.9% | K-562 leukemia 22% | MALME-3M melanoma 50.1% | MDA-MB-231 breast 64.8% | RXF 393 renal 33% | SF-268 CNS 38.5% | SF-295 CNS 24.9% | SF-539 CNS 35.6% | UACC-257 melanoma 59.8% | M14 melanoma 44.5%
active: NCI-H522 lung 1.87%

COc1cc(NC(C)CN(CC(C)C)C(C)C)c2ncccc2c1 (stereo not drawn)
inactive: NCI-H23 lung 83.7% | NCI-H226 lung 89.7% | NCI-H322M lung 100% | HOP-62 NSCLC 109% | HOP-92 NSCLC 74.4% | NCI-H522 lung 101% | A549/ATCC NSCLC 105% | 786-0 renal 111% | COLO 205 colon 96.9% | DU-145 prostate 106% | K-562 leukemia 98.1% | MALME-3M melanoma 104% | MDA-MB-231 breast 81.1% | RXF 393 renal 113% | SF-268 CNS 94.7% | SF-295 CNS 110% | SF-539 CNS 103% | UACC-257 melanoma 99.5% | M14 melanoma 102%

c1ccc(CN2C(c3ccccc3)=Nc3ccccc3C2c2c[nH]c3ccccc23)cc1 (stereo not drawn)
active: HOP-92 NSCLC -2.7% | K-562 leukemia 4.88%
inactive: NCI-H23 lung 27.4% | NCI-H226 lung 59.3% | NCI-H322M lung 60.6% | HOP-62 NSCLC 47.1% | NCI-H522 lung 51.7% | A549/ATCC NSCLC 65.5% | 786-0 renal 46.7% | COLO 205 colon 18.3% | DU-145 prostate 85.4% | MALME-3M melanoma 55.1% | MDA-MB-231 breast 26.7% | RXF 393 renal 42.9% | SF-268 CNS 71.2% | SF-295 CNS 45.6% | SF-539 CNS 58.1% | M14 melanoma 28.9%

COc1cc(/C=N/NC(=S)NNC(=S)NC2CCCCC2)cc(OC)c1OC
inactive: NCI-H23 lung 97.4% | NCI-H226 lung 91.2% | NCI-H322M lung 93.7% | HOP-62 NSCLC 94.8% | NCI-H522 lung 89.3% | A549/ATCC NSCLC 100% | 786-0 renal 102% | COLO 205 colon 102% | DU-145 prostate 92.5% | K-562 leukemia 88.6% | MALME-3M melanoma 95.2% | MDA-MB-231 breast 77.2% | RXF 393 renal 95.6% | SF-268 CNS 102% | SF-295 CNS 98.7% | SF-539 CNS 94.8% | UACC-257 melanoma 107% | M14 melanoma 95.2%

Cc1ccc2oc(=O)cc(-c3sc(N4CCCCC4)nc3-c3ccccc3)c2c1
inactive: NCI-H23 lung 90.9% | NCI-H226 lung 90.4% | NCI-H322M lung 81.8% | HOP-62 NSCLC 89.7% | HOP-92 NSCLC 92.1% | NCI-H522 lung 89% | A549/ATCC NSCLC 99.6% | 786-0 renal 99.8% | COLO 205 colon 97.3% | DU-145 prostate 98.5% | K-562 leukemia 97.8% | MALME-3M melanoma 86% | MDA-MB-231 breast 88.1% | RXF 393 renal 101% | SF-268 CNS 87.9% | SF-295 CNS 102% | SF-539 CNS 94.7% | UACC-257 melanoma 105% | M14 melanoma 97.3%

COc1ccc(-c2nc3ncccn3c2-c2nc3ccc(Br)cc3[nH]2)cc1
inactive: NCI-H23 lung 98.4% | NCI-H226 lung 93.5% | NCI-H322M lung 94.3% | HOP-62 NSCLC 99.3% | HOP-92 NSCLC 77.1% | NCI-H522 lung 69.7% | 786-0 renal 98.1% | COLO 205 colon 104% | DU-145 prostate 94.1% | K-562 leukemia 63.5% | MALME-3M melanoma 81.3% | MDA-MB-231 breast 72.9% | RXF 393 renal 74.1% | SF-268 CNS 99.6% | SF-539 CNS 82.8% | UACC-257 melanoma 92.6% | M14 melanoma 90.5%

N#CC1=C(N)Oc2c(sc3c(F)cccc23)C1c1ccc(Cl)cc1 (stereo not drawn)
inactive: NCI-H23 lung 43.7% | NCI-H226 lung 74.9% | NCI-H322M lung 55.1% | HOP-62 NSCLC 28.8% | HOP-92 NSCLC 36.9% | A549/ATCC NSCLC 38% | 786-0 renal 21.1% | COLO 205 colon 38.4% | DU-145 prostate 41% | K-562 leukemia 14.2% | MALME-3M melanoma 57.9% | MDA-MB-231 breast 43.5% | SF-268 CNS 45.3% | SF-295 CNS 20.2% | UACC-257 melanoma 66.4%
active: NCI-H522 lung 6.14% | RXF 393 renal 9.87% | SF-539 CNS -0.306% | M14 melanoma -26.1%

C=C(C)[C@@H]1CC[C@]2(C(=O)OC)CC[C@]3(C)[C@H](CC[C@@H]4[C@@](C)(CC/C(N)=N/O)[C@H](C(=C)C)CC[C@]43C)[C@@H]12
inactive: NCI-H23 lung 107% | NCI-H226 lung 97.2% | NCI-H322M lung 105% | HOP-62 NSCLC 103% | NCI-H522 lung 95.4% | A549/ATCC NSCLC 91.8% | 786-0 renal 94.7% | COLO 205 colon 107% | DU-145 prostate 104% | K-562 leukemia 86.3% | MALME-3M melanoma 98.2% | MDA-MB-231 breast 104% | RXF 393 renal 112% | SF-268 CNS 96.6% | SF-295 CNS 96.4% | SF-539 CNS 97.5% | UACC-257 melanoma 103%

Nc1ccc(Cl)cn1
inactive: NCI-H23 lung 97.7% | NCI-H226 lung 95% | NCI-H322M lung 104% | HOP-62 NSCLC 95% | HOP-92 NSCLC 87% | NCI-H522 lung 82.9% | A549/ATCC NSCLC 87.7% | 786-0 renal 106% | COLO 205 colon 108% | DU-145 prostate 106% | K-562 leukemia 107% | MALME-3M melanoma 99.7% | MDA-MB-231 breast 101% | RXF 393 renal 113% | SF-268 CNS 100% | SF-295 CNS 97.3% | SF-539 CNS 96.4% | M14 melanoma 105%

COc1cc2c(cc1-c1c(C)noc1C)ncc1nc(C3CCC(F)(F)CC3)n([C@@H](C)COC(F)F)c12
inactive: NCI-H23 lung 60.2% | NCI-H226 lung 55% | NCI-H322M lung 40.6% | HOP-62 NSCLC 31.7% | HOP-92 NSCLC 35.1% | NCI-H522 lung 31.5% | A549/ATCC NSCLC 37.5% | 786-0 renal 43.5% | COLO 205 colon 23.5% | DU-145 prostate 66.9% | K-562 leukemia 25% | MALME-3M melanoma 76.1% | MDA-MB-231 breast 41.6% | RXF 393 renal 54.7% | SF-268 CNS 67.8% | SF-295 CNS 47.7% | SF-539 CNS 30.8% | UACC-257 melanoma 35.9% | M14 melanoma 41.4%

COc1cc(-c2cc3ncccc3c3nc(N)c4cccnc4c23)cc(OC)c1OC
active: COLO 205 colon -15.6% | DU-145 prostate 2.16% | SF-539 CNS -1.92% | M14 melanoma 4.68%
inactive: NCI-H23 lung 24.5% | NCI-H226 lung 38.7% | NCI-H322M lung 44.3% | HOP-62 NSCLC 27.3% | HOP-92 NSCLC 41.2% | NCI-H522 lung 17.4% | A549/ATCC NSCLC 12.7% | 786-0 renal 12.9% | K-562 leukemia 16.3% | MALME-3M melanoma 50.9% | MDA-MB-231 breast 36.5% | RXF 393 renal 10.9% | SF-268 CNS 29.6% | SF-295 CNS 12.4% | UACC-257 melanoma 44.3%

N#C/C(=C\c1ccc(-c2ccc(Br)cc2)o1)c1nc(-c2ccco2)cs1
inactive: NCI-H23 lung 89.4% | NCI-H226 lung 88.2% | NCI-H322M lung 85% | HOP-62 NSCLC 95.7% | HOP-92 NSCLC 86.3% | NCI-H522 lung 93.2% | A549/ATCC NSCLC 98.3% | 786-0 renal 98.8% | COLO 205 colon 102% | DU-145 prostate 101% | K-562 leukemia 97.9% | MALME-3M melanoma 97.7% | MDA-MB-231 breast 76% | RXF 393 renal 101% | SF-268 CNS 101% | SF-295 CNS 91.2% | SF-539 CNS 90.8% | UACC-257 melanoma 102% | M14 melanoma 89.2%

Cc1ccc(S(=O)(=O)Nc2ccc(-c3cc(-c4cccc(F)c4)c(C#N)c(N)n3)cc2)cc1
active: HOP-92 NSCLC -39.3% | NCI-H522 lung -71.4% | K-562 leukemia 2.53% | RXF 393 renal -18.2% | M14 melanoma -8.83%
inactive: NCI-H23 lung 55.3% | NCI-H226 lung 36.7% | NCI-H322M lung 72.2% | HOP-62 NSCLC 53.1% | 786-0 renal 13.4% | COLO 205 colon 23.9% | DU-145 prostate 49.4% | MALME-3M melanoma 44.4% | MDA-MB-231 breast 20.6% | SF-268 CNS 47% | SF-295 CNS 78.9% | SF-539 CNS 24% | UACC-257 melanoma 41.9%

COc1ccc(O)c(-c2cc(-c3ccc(Cl)cc3)c(C#N)c(=O)[nH]2)c1
inactive: NCI-H23 lung 69.6% | NCI-H226 lung 89.1% | NCI-H322M lung 101% | HOP-62 NSCLC 64% | NCI-H522 lung 36.8% | A549/ATCC NSCLC 86.7% | 786-0 renal 68.3% | COLO 205 colon 95.2% | DU-145 prostate 102% | K-562 leukemia 23.5% | MALME-3M melanoma 105% | MDA-MB-231 breast 61.2% | RXF 393 renal 84.5% | SF-268 CNS 85.2% | SF-295 CNS 61.5% | SF-539 CNS 52.4% | M14 melanoma 49.9%
